Data as given in PubChem BioAssay (Tox21).
Several values for one entry are separate records, joined by “and”; a condition that tells them apart may be missing. Equal entries are not always repeated. Inconclusive results are not listed. Activity calls are given as the source filed them. The call rests on the fitted dose curve; in most records, active means well fitted curve in the direction sought with a large enough effect in the repeat runs; inconclusive means weak or mixed curves; inactive means no such curve, though single readings can be large; an effect the other way counts as inactive or inconclusive.

Experiments:
[1] = qHTS RealTime-Glo MT Cell Viability Assay in HepG2 cells - 24 hour (AID 1224867); further: nearly all actives have a fitted effect of over 50% in size
In short: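 Cell number in HepG2 cultures estimated from NanoLuc luminescence generated by metabolic reduction of a prosubstrate by living cells. The homogeneous, nonlytic format allowed repeated reads at 0, 8, 16, 24, 32 and 40 h of compound exposure.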

[2] = qHTS RealTime-Glo MT Cell Viability Assay in HEK293 cells - 32 hour (AID 1224868); further: top concentration of the series differs between compounds; nearly all actives have a fitted effect of over 50% in size
In short: (§1)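 Homogeneous bioluminescent viability format in HEK293 cells (600 cells/well). Following 5 h at 37 C/5% CO2, 23 nL compound was pintooled; the signal was measured repeatedly during 40 h incubation.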

[3] = A CellTox Green Cytotoxicity Assay to monitor cytotoxicity in HEK293 cells - 0 hour (AID 1224869); further: nearly all actives have a fitted effect of over 50% in size
In short: (§2)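 Read-out: fluorescence of a cell-impermeant cyanine dye staining DNA of dead cells, proportional to cytotoxicity. HEK293, 600 cells/well with reagent, compound (23 nL DMSO) added after 5 h; reads at 0, 8, 16, 24, 32, 40 h.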

[4] = qHTS RealTime-Glo MT Cell Viability Assay in HepG2 cells - 40 hour (AID 1224870); further: nearly all actives have a fitted effect of over 50% in size
In short: (§3)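 Real-time viability: cells seeded at 600 per well together with NanoLuc and cell-permeant prosubstrate, compounds added after 5 h incubation. Luminescence tracked at 0, 8, 16, 24, 32 and 40 h of exposure.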

[5] = qHTS RealTime-Glo MT Cell Viability Assay in HEK293 cells - 16 hour (AID 1224872)
In short: as §1

[6] = qHTS RealTime-Glo MT Cell Viability Assay in HepG2 cells - 8 hour (AID 1224873); further: nearly all actives have a fitted effect of over 55% in size
In short: as §3

[7] = qHTS RealTime-Glo MT Cell Viability Assay in HEK293 cells - 40 hour (AID 1224874); conditions: RealTime-Glo luminescence; max response: hits give low values; further: nearly all actives have a fitted effect of over 50% in size
In short: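 Luminescence readout at each listed time point; HEK293, 600 cells/well, RealTime-Glo MT reagent added with cells; compounds pinned (23 nL in DMSO) after 5 h at 37 C; continuous culture at 37 C.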

[8] = A CellTox Green Cytotoxicity Assay to monitor cytotoxicity in HEK293 cells - 40 hour (AID 1224871); further: nearly all actives have a fitted effect of over 45% in size
In short: as §2
On the % scale 0 is the no-effect control and ±100 the full control effect.

O=C=NCCCCCCN=C=O
inactive: outcome [1] | Potency [2] | outcome [3] | outcome [4] | Potency [5] | outcome [6] | max response [7] 4.38%

CCCCC(CC)COC(=O)CCCCC(=O)OCC(CC)CCCC (stereo not given)
inactive: outcome [1] | Potency [2] | outcome [3] | outcome [4] | Potency [5] | outcome [6] | max response [7] -6.84% and 6.57%

CC(=O)Nc1ccccc1
inactive: outcome [1] | Potency [2] | outcome [3] | Potency [5] | outcome [6]

CC(C)c1ccc(S(=O)(=O)O)cc1
inactive: outcome [1] | Potency [2] | outcome [3] | Potency [5]

Cc1ccc2oc(=O)ccc2c1
inactive: outcome [1] | Potency [2] | outcome [3] | Potency [8] | Potency [5] | outcome [6] | max response [7] -2.42% and -2.11%

COc1ccc2cc([C@H](C)C(=O)O)ccc2c1
inactive: outcome [1] | Potency [2] | outcome [3] | Potency [8] | Potency [5] | max response [7] 5.06% and -0.971%

FC(F)(F)c1ccc(Cl)c(Cl)c1
inactive: outcome [1] | Potency [2] | outcome [3] | Potency [8] | Potency [5] | outcome [6] | max response [7] 1.14% and 2.54%

O=S1(=O)CC=CC1
inactive: outcome [1] | Potency [2] | outcome [3] | Potency [8] | Potency [5] | outcome [6] | max response [7] -4.83% and 3.43%

CC(C)(C)[C@@H](O)[C@@H](Cc1ccc(Cl)cc1)n1cncn1
inactive: outcome [1] | outcome [3] | outcome [4] | Potency [5] | outcome [6]

O=C1CCC(N2C(=O)c3ccccc3C2=O)C(=O)N1 (stereo not given)
inactive: outcome [1] | Potency [2] | outcome [3] | Potency [8] | Potency [5] | outcome [6] | max response [7] 7.18% and -6.83%

CC(=O)c1ccccc1
inactive: outcome [1] | Potency [2] | outcome [3] | Potency [8] | Potency [5]

O=C(OCCOCCOC(=O)c1ccccc1)c1ccccc1
inactive: outcome [1] | outcome [3] | outcome [4] | Potency [8] | outcome [6] | max response [7] -18.1%

CC1=CC(=O)NS(=O)(=O)O1
inactive: outcome [1] | Potency [2] | outcome [3] | Potency [5] | outcome [6] | max response [7] -28.6% and 3.78%

CCCCCC(N)=O
inactive: outcome [1] | Potency [2] | outcome [3] | Potency [5] | outcome [6]

O=C(O)CC(C(=O)O)C(CC(=O)O)C(=O)O (stereo not given)
inactive: outcome [1] | Potency [2] | outcome [3] | Potency [5] | outcome [6] | max response [7] -2.07% and -0.191%

CC(=O)OCC(=O)[C@@]12N=C(C)O[C@@H]1C[C@H]1[C@@H]3CCC4=CC(=O)C=C[C@]4(C)[C@H]3[C@@H](O)C[C@@]12C
inactive: outcome [1] | Potency [2] | outcome [3] | Potency [5] | outcome [6]

OCc1cccnc1
inactive: outcome [1] | Potency [2] | outcome [3] | Potency [5] | max response [7] -2.21% and -1.61%

COc1ccc(Cl)cc1C(=O)NCCc1ccc(S(=O)(=O)NC(=O)NC2CCCCC2)cc1
inactive: outcome [1] | Potency [2] | outcome [3] | Potency [8] | Potency [5] | max response [7] -19.9% and -25.1%

O=S(=O)(O)c1ccc2ccccc2c1
inactive: outcome [1] | Potency [2] | outcome [3] | Potency [8] | Potency [5] | outcome [6] | max response [7] 19.4% and -5.62%

CC(=O)CC(=O)Nc1ccccc1
inactive: outcome [1] | Potency [2] | outcome [3] | outcome [4] | Potency [5] | max response [7] -1.61% and 1.86%

CC1=CCC2CC1C2(C)C (stereo not given)
inactive: outcome [1] | Potency [2] | outcome [3] | Potency [8] | Potency [5] | outcome [6] | max response [7] -11.4% and 10.5%

CCCCN(CCCC)CCCC
inactive: outcome [1] | Potency [2] | outcome [3] | Potency [5] | outcome [6] | max response [7] 6% and 4.07%

CCCSc1ccc2nc(NC(=O)OC)[nH]c2c1
inactive: outcome [1] | outcome [3] | outcome [4] | Potency [8] | Potency [5] | outcome [6]

CCCCOC(=O)COc1ccc(Cl)cc1Cl
inactive: outcome [1] | Potency [2] | outcome [3] | Potency [8] | Potency [5] | outcome [6] | max response [7] -3.14% and 1.1%

CCCC(C)=O
inactive: outcome [1] | Potency [2] | outcome [3] | Potency [5] | outcome [6]
